The values below come from PubChem BioAssay.

Assay [1] can be described thus: binders of probe aFSTL3 on microarray, primary screen, stem cell growth factor project, biochemical, small-molecule microarray, fluorescence 635/667 (AID 1064).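 Also: measures binding of the biotinylated anti-FSTL3 antibody to printed compounds.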 As to conditions: higher = more signal.
Assay [2] in a line: binders from COS7 lysate, DM2A8 probe, primary screen, torsin A project, cell lysate, small-molecule microarray, fluorescence 635/667 (AID 1065). The note with it: higher = more signal, COS7 lysate expressing mutant human TOR1A.
A short description of assay [3]: binders of probe aFGF2 on microarray, primary screen, stem cell growth factor project, biochemical, small-molecule microarray, fluorescence 635/667 (AID 1067).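 Also: measures binding of biotinylated aFGF2 protein to printed compounds on slides; z-score merges feature fluorescence and signal-to-noise across triplicate slides.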 As to conditions: higher = more signal.
Assay [4] is described as follows: binders of probe aFGF10 on microarray, primary screen, stem cell growth factor project, biochemical, small-molecule microarray, fluorescence 635/667 (AID 1071).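 Also: score merges 667 nm spot intensity and signal to noise from triplicate slides.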 As to conditions: higher = more signal.
In assay [5] the target is Neurogenic locus notch homolog protein 2 (Homo sapiens) (UniProt Q04721). The experiment in a line: Notch2 binders on small-molecule microarrays, primary screen, biochemical, small-molecule microarray, 635 nm fluorescence, stem cell growth factors (AID 1073). The note with it: Notch2 binding, higher = more signal.
Assay [6] deals with Pro-neuregulin-1, membrane-bound isoform (Homo sapiens) (UniProt Q02297). The experiment in a line: NRG1 binders on small-molecule microarrays, primary screen, psychiatric disease protein project, biochemical, small-molecule microarray, fluorescence 635/667 (AID 1075).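 Also: score combines 667 nm spot fluorescence with signal to noise.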 The note with it: NRG1 binding, 635 nm fluorescence, higher = more signal.
The subject of assay [7] is Neuregulin-1 EGF-like domain. The experiment in a line: binders of neuregulin-1 EGF-like domain, primary screen, biochemical, small-molecule microarray, 635 nm fluorescence (AID 1081).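 Also: binding of the protein to compounds printed on small-molecule microarray slides.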 As to conditions: small-molecule microarray binding, higher = more signal.
A short description of assay [8]: FRG1 promoter luciferase signal modulators, primary screen, FRG1 inhibition for FSHD, cell-based, C2C12 myotubes, firefly/Renilla luciferase, luminescence (AID 1084). As to conditions: higher = more signal, called active from +8 up or from −8 down.
Assay [9] is described as follows: binders of probe aFST on microarray, primary screen, stem cell growth factor project, biochemical, small-molecule microarray, fluorescence 635/667 (AID 1086).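 Also: score merges 667 nm fluorescence with signal-to-noise of each printed compound spot.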 The note with it: higher = more signal.
A short description of assay [10]: binders of probe aHhip on microarray, primary screen, stem cell growth factor project, biochemical, small-molecule microarray, fluorescence 635/667 (AID 1087).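 Also: score merges spot fluorescence at 667nm with spot signal to noise ratio.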 As to conditions: higher = more signal.

The source made the active and inactive calls.

Chain of Neurogenic locus notch homolog protein 2 (Homo sapiens) (Q04721 whole entry, looked up, canonical isoform): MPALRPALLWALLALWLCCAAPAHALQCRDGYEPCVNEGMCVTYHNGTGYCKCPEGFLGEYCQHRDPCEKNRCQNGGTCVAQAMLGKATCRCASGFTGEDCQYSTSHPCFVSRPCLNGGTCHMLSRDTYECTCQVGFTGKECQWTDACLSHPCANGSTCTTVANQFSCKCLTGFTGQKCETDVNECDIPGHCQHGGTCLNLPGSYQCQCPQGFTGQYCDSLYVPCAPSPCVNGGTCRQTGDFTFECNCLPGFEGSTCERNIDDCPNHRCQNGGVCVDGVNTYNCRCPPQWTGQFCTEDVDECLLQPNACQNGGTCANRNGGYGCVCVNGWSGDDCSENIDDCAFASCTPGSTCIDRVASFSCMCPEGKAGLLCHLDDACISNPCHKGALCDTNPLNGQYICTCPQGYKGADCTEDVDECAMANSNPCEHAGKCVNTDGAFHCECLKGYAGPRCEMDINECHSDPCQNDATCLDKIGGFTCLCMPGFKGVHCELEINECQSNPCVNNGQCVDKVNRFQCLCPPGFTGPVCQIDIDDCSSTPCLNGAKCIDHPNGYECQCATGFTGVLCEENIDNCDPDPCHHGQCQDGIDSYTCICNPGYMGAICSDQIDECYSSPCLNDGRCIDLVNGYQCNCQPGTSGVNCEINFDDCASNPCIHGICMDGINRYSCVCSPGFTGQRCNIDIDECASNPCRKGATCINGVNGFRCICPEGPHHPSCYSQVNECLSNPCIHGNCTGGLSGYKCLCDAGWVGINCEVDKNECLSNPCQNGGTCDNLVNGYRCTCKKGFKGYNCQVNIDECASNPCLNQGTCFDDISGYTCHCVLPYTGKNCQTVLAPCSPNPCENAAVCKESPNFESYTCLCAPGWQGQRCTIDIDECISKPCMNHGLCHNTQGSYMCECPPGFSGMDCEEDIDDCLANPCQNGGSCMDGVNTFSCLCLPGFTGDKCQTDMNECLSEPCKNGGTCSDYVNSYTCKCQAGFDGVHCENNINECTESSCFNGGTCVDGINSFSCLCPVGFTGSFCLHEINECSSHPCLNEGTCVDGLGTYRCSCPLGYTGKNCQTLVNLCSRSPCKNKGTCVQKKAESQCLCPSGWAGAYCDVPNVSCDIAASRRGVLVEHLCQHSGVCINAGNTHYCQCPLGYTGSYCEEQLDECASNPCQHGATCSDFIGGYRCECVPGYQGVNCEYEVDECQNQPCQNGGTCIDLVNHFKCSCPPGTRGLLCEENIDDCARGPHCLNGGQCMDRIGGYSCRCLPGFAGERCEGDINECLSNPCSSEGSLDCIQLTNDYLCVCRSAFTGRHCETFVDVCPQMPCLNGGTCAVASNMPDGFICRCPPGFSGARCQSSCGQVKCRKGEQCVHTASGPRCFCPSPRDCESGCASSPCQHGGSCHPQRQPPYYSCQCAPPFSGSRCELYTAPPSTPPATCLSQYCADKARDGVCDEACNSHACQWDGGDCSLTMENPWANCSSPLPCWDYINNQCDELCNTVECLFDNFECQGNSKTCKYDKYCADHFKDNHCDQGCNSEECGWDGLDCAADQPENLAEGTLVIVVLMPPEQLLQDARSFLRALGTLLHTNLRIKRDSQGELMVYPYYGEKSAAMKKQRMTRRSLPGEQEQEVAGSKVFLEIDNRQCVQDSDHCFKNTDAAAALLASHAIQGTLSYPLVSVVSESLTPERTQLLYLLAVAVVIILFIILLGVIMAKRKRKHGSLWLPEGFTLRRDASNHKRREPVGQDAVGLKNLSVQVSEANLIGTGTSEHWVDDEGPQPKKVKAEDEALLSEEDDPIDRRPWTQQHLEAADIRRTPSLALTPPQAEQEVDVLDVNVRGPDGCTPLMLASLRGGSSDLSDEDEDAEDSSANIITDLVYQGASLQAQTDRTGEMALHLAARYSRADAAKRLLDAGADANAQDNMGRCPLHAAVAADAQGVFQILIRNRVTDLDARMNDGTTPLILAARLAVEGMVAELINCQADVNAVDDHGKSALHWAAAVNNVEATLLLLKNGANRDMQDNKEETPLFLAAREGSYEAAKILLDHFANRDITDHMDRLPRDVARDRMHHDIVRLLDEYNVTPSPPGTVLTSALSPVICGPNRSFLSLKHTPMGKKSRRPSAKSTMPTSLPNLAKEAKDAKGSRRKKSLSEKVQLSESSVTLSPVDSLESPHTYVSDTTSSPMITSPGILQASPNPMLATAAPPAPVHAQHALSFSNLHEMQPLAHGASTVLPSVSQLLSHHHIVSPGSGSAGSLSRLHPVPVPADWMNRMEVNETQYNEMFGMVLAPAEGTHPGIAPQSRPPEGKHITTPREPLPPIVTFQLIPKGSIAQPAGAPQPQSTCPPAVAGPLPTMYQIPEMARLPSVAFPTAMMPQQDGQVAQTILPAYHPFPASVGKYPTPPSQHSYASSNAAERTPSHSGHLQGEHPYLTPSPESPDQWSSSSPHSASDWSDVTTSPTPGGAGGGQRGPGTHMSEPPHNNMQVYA
Chain of Pro-neuregulin-1, membrane-bound isoform (Homo sapiens) (Q02297 whole entry, looked up, the tested form may be a part, canonical isoform): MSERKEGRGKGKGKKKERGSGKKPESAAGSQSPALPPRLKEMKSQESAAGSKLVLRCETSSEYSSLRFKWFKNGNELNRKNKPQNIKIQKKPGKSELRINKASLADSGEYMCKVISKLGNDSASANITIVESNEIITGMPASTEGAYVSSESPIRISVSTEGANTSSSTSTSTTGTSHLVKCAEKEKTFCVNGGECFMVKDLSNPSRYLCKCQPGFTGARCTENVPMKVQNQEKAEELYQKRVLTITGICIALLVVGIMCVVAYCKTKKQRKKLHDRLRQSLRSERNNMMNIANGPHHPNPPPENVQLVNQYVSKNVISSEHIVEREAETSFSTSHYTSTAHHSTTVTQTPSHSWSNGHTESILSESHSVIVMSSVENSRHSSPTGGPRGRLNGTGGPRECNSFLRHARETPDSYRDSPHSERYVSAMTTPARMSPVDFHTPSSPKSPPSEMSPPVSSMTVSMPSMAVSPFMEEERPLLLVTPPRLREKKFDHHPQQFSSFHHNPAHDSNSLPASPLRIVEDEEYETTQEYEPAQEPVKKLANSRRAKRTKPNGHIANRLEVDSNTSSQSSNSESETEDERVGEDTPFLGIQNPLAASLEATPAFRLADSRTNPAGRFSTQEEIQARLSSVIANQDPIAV

As to `Cc1ccc(S(=O)(=O)n2c3ccccc3c3nnc(C(=O)c4ccccc4)nc32)cc1`, the composite z-score in assay [1] was -0.474; in assay [2], 0.338; in assay [3] it was -0.0603; in [4], 0.316; in assay [5], 0.197; in assay [6], -0.457. In addition, the composite z-score in assay [7] is 0.355; in [9], 0.141; in assay [10] it was -0.137. In assay [8], the z-score is 49.6 (active).
Regarding `C=CC1=C[C@H](O)[C@@H]2O[C@@H]2C12OCCCO2`, the composite z-score in assay [1] is -0.0605; in assay [2] it was 0.2; in assay [3] it was -0.204; in assay [4] it was 0.206; in [5], 0.0754; in [6], 0.122. Besides, the composite z-score in [7] was 0.35; in assay [9], -0.136; in assay [10] it was 0.0274. The z-score in assay [8] is 0.293 (inactive).
Regarding `CCOC(=O)[C@H](CC(C)C)NC(=O)CCC1CC(OC(=O)NCc2cccc3ccccc23)CC2(CCCC(COC(=O)NCCCN3CCCC3=O)O2)O1` (stereo not given in full), the composite z-score is -0.494 in assay [1]; 0.129 in [2]; -0.131 in [3]; 0.208 in [4]; 0.755 in [5]; 0.466 in assay [6]. The composite z-score was 0.953 in assay [7], 0.253 in assay [9] and -0.212 in assay [10]. Also, in [8], the z-score was 1.74 (inactive).
With `CC(C)(C)N1C(=O)[C@H]2[C@H]3[C@H](O)[C@H](O)CC(=O)[C@@H]3CC[C@H]2C1=O`, the composite z-score in assay [1] was 1.64; in assay [2], 0.0227; in assay [3], -0.156; in assay [4] it was 0.673; in assay [5], 0.259; in [6], -0.404. For the same compound, the composite z-score is 0.304 in assay [7], 0.723 in assay [9] and -0.0645 in assay [10]. The z-score in assay [8] was -0.255 (inactive).
Consider `COC(=O)CC=C[C@H](C)[C@@H](OCc1cccc(Br)c1)[C@@H](C)[C@H](OC)C1CCCCC1`, for which the composite z-score is -0.191 in assay [1]; 0.451 in assay [2]; -0.245 in [3]; 0.106 in assay [4]; -0.723 in [5]; 0.419 in [6]. For the same compound, the composite z-score in assay [7] is -0.3; in assay [9] it was -0.118; in assay [10], 0.0024. In assay [8], the z-score was 1.23 (inactive).
Take `CO[C@H]1COC(=O)CC=C[C@H](C)[C@@H](OC)COC(=O)[C@H](C)COC(=O)CC=C[C@@H]1C`: the composite z-score is -0.687 in assay [1]; 1.34 in assay [2]; -0.223 in assay [3]; -0.562 in assay [4]; -0.407 in [5]; -0.785 in assay [6]. The composite z-score in [7] was -0.142; in assay [9], -0.176; in [10], 0.0722. Besides, in assay [8], the z-score is -0.387 (inactive).
On to `CCOC(=O)[C@H](CC(C)C)NC(=O)CCC1CC(OC(=O)NCCc2ccc(F)cc2)CC2(CCCC(COC(=O)NCC(c3ccccc3)c3ccccc3)O2)O1` (stereo not given in full), for which the composite z-score was -0.65 in assay [1]; 0.149 in assay [2]; -0.136 in assay [3]; 0.433 in [4]; 0.787 in [5]; 0.221 in assay [6]. The composite z-score in assay [7] is 1.12; in assay [9], 0.0026; in assay [10], -0.236. For the same compound, the z-score in [8] was 2.36 (inactive).
Take `COC(=O)CC=C[C@@H](C)[C@@H](C=NO[C@@H](C)c1cn([C@H](CO)Cc2ccccc2)nn1)NS(=O)(=O)c1ccc(C)cc1`: the composite z-score in assay [1] is -0.315; in assay [2], 0.712; in [3], -0.161; in [4] it was 0.166; in assay [5], 0.0829; in assay [6], -0.0443. Further, the composite z-score stood at 0.75 in assay [7], 0.279 in assay [9] and 0.251 in [10]. Moreover, the z-score in [8] is -1.1 (inactive).
Regarding `CCCCC#C[C@@H]1C=C[C@H](Oc2cc(OC)c(OC)c(OC)c2)[C@@H](COC(=O)OCC)O1`, the composite z-score in assay [1] is -0.682; in assay [2], -0.0561; in [3], -0.116; in assay [4] it was -0.0152; in assay [5], -0.526; in assay [6], -0.158. The composite z-score in [7] was -0.365; in [9], -0.311; in assay [10], 0.141. Further, the z-score in assay [8] is -0.214 (inactive).
For the compound `CCCNC(=O)OC[C@H]1O[C@H](CCON=Cc2ccc(C(=O)N3[C@H](c4ccc(C)cc4)[C@@H](C)CC[C@H]3C(=O)OC)cc2)C=C[C@@H]1Oc1ccc(OC)cc1`, the composite z-score in assay [1] was -0.52; in assay [2] it was 0.304; in [3] it was -0.173; in assay [4], 0.335; in assay [5], 0.458; in assay [6], 0.448. Besides, the composite z-score in assay [7] was 0.51; in [9] it was 0.598; in [10], -0.102. In assay [8], the z-score was 0.868 (inactive).
As to `COc1ccc(C#C[C@@H]2C=C[C@H](OC(C)=O)[C@@H](COC(C)=O)O2)cc1`, the composite z-score was -0.068 in assay [1]; 0.101 in assay [2]; -0.0769 in [3]; 0.288 in assay [4]; 0.395 in [5]; 0.198 in [6]. The values for the composite z-score in assay [7], in assay [9] and in assay [10] were -0.0975, -0.0985 and -0.191, respectively. Further, the z-score in assay [8] is 0.742 (inactive).
As to `COC(=O)[C@@H]1CC[C@H](C)[C@@H](c2ccc(C)cc2)N1C(=O)c1ccc(C=NO[C@@H](C)c2cn([C@H](CO)Cc3ccccc3)nn2)cc1`, the composite z-score in assay [1] is -0.612; in [2] it was -0.0378; in [3], -0.0943; in assay [4], 0.496; in [5], 1.11; in [6], 0.327. The composite z-score in [7] worked out at 0.477; in [9], 0.517; in assay [10] it was 0.25. For the same compound, the z-score in assay [8] is -3.25 (inactive).
For `CCOC(=O)[C@H](CC(C)C)NC(=O)CCC1CC(OC(=O)NCc2ccc3c(c2)OCO3)CC2(CCCC(COC(=O)NCCCN3CCCC3=O)O2)O1` (stereo not given in full), the composite z-score was -0.303 in [1]; 0.322 in [2]; -0.087 in assay [3]; 0.706 in [4]; 0.99 in [5]; 0.817 in [6]. Also, the composite z-score in assay [7] was 0.984; in assay [9] it was 0.465; in assay [10], -0.0645. Moreover, the z-score in assay [8] is 0.584 (inactive).
As for `O=C1CCCC=C1C(CCc1ccccc1)OC(=O)c1ccc(Br)cc1` (stereo not given), the composite z-score in [1] is -0.351; in assay [2], 0.0329; in assay [3] it was -0.0841; in [4] it was 0.335; in assay [5] it was 0.047; in assay [6], -0.532. Moreover, the composite z-score in [7] is -0.529; in assay [9] it was -0.205; in assay [10], -0.137. The z-score in assay [8] is 3.31 (inactive).
As to `CC(C)=CCCC(C)=CCON=C1C[C@@H](O)[C@@H](O)[C@@H]2[C@@H]3C(=O)N(c4ccc(F)cc4F)C(=O)[C@@H]3CC[C@H]12`, the composite z-score in [1] was -0.292; in [2] it was 0.611; in assay [3], -0.174; in assay [4] it was 0.03; in [5] it was 1; in assay [6] it was 1.06. Moreover, the composite z-score in [7] was determined as 0.849; in assay [9], 0.573; in assay [10] it was 0.0976. The z-score in assay [8] is -0.389 (inactive).
For the compound `C#CCCCON=C1C[C@@H](O)[C@@H](O)[C@@H]2[C@@H]3C(=O)N(c4cccc(Oc5ccccc5)c4)C(=O)[C@@H]3CC[C@H]12`, the composite z-score in assay [1] is -0.2; in assay [2] it was 0.744; in assay [3] it was -0.129; in assay [4], -0.264; in [5] it was -0.87; in [6] it was 0.248. Also, the composite z-score was 0.425 in [7], -0.464 in [9] and -0.0193 in [10]. In [8], the z-score is 1.2 (inactive).
Regarding `Cc1ccc(S(=O)(=O)N[C@@H]2COC(=O)[C@@H](C)COC(=O)CC=C[C@H]2C)cc1`, the composite z-score in assay [1] was -0.305; in assay [2], 0.155; in [3], -0.0777; in [4], 0.259; in assay [5], 0.672; in assay [6], -0.126. Besides, the results for the composite z-score in [7], in assay [9] and in assay [10] were 0.167, 0.045 and 0.251, respectively. In assay [8], the z-score is 0.204 (inactive).
